Out of some 69,000 compounds screened, about 8,600 (12%) showed an effect of 50% or more. Many of the other results were omitted from the sample, so strong results are more common in it than they were.
These compounds were tested on Plasmodium berghei (assay: Screen against P. berghei liver stage (PbLuc), transformed with Luciferase, at 10uM). Settings: tested at 10 uM.
Assay type: functional, HepG2

Question: For O=C(CC1CCCC1)N[C@H]1CN(Cc2c[nH]cn2)C[C@@H]1C1CC1, which INHIBITION is on record?
Answer: 45.2%

Question: CSc1ccc(OCCN2CCC(n3cncn3)CC2)cc1 was tested. Which INHIBITION did it give?
Answer: 27.6%

Question: With CN(Cc1ccccc1)CC(O)Cn1cnc2ccsc2c1=O (stereo unspecified) as the compound, how does the INHIBITION read?
Answer: 56.6%

Question: With CS(=O)(=O)NCc1noc2c1CN(C(=O)C1CCC1)CC2 as the compound, how does the INHIBITION read?
Answer: 18.6%

Question: For Fc1ccccc1CC1CCN(Cc2nccs2)CC1, which INHIBITION is on record?
Answer: -131%

Question: Which INHIBITION does the source give for Cc1oncc1C(=O)NCc1cc(=O)n2c(n1)CN(CC(C)C)CCC2 here?
Answer: 38.3%

Question: How did the INHIBITION turn out when NCc1cn(CC2CCCN(C(=O)NCc3ccc(Cl)cc3)C2)nn1 (stereo unspecified) was run?
Answer: 45.8%

Question: Which INHIBITION does the source give for CCn1cc(NC(=O)c2cccc(CN3C[C@@H](C)O[C@@H](C)C3)c2)nn1 here?
Answer: 81.3%

Question: Which INHIBITION does the source give for CC1(C)CNC(=O)c2nc(CCN3CCC(O)CC3)[nH]c2C1 here?
Answer: 53.3%

Question: Cc1cccc(OCC(O)CN2CCC(c3ccn[nH]3)CC2)c1 (stereo unspecified) was tested. Which INHIBITION did it give?
Answer: 42%

Question: With CC/C=C(\C)CN1CCC(CNC(=O)c2c[nH]c(=O)c(Cl)c2)C1 (stereo unspecified) as the compound, how does the INHIBITION read?
Answer: 63.8%

Question: Which INHIBITION does the source give for CO[C@@H]1CC[C@@H](NC(=O)CCc2ccc(Cl)cc2)[C@H]1O here?
Answer: 5.35%

Question: How did the INHIBITION turn out when O=C(NC1CC1)c1cn(C2CCN(c3cc(C4CC4)ncn3)CC2)nn1 was run?
Answer: 39.3%

Question: Which INHIBITION does the source give for CCCN1CCN(C(=O)c2cnc(C)nc2)[C@H]2CS(=O)(=O)C[C@H]21 here?
Answer: 2.15%

Question: CCc1cc(NCCCN(C)C2CCCC2)ncn1 was tested. Which INHIBITION did it give?
Answer: -13.1%

Question: How did the INHIBITION turn out when CN(Cc1nncn1-c1cccc(C(F)(F)F)c1)S(C)(=O)=O was run?
Answer: -19.1%

Question: Cc1oncc1C(=O)NCc1ccnc(OCC(F)(F)F)c1 was tested. Which INHIBITION did it give?
Answer: -6.15%

Question: For Cc1nn(-c2ccc(F)cc2)c2[nH]nc(N)c12, which INHIBITION is on record?
Answer: 46.4%

Question: How did the INHIBITION turn out when CC(Cn1cccn1)NC(=O)N(C)Cc1cnn(C)c1 (stereo unspecified) was run?
Answer: 22.6%

Question: OCC1CCCN1c1cc(NCc2ccsc2)ncn1 (stereo unspecified) was tested. Which INHIBITION did it give?
Answer: 43.2%

Question: For Cn1cc(-c2nc3c(cc2C(=O)O)CCN(C(=O)C2CC2)CC3)cn1, which INHIBITION is on record?
Answer: -27.1%

Question: How did the INHIBITION turn out when CC(C)NC(=O)[C@H]1C[C@@H]2[C@@H](C1)OCCN2Cc1ccco1 was run?
Answer: 7.24%

Question: For Cc1ncc(C(=O)N2CCOC(C(=O)N3CCCCC3)C2)c(C)n1 (stereo unspecified), which INHIBITION is on record?
Answer: -5.6%

Question: Which INHIBITION does the source give for Cc1ccccc1NC1CCN(C(=O)CCc2ccco2)CC1 here?
Answer: -26.6%

Question: For O=C(c1ccccn1)N1CCc2ncnc(N3CCOCC3)c2CC1, which INHIBITION is on record?
Answer: -64.5%

Question: How did the INHIBITION turn out when CN1CCN(C(=O)c2cccc(CN3CCOCC3)c2)CC1 was run?
Answer: 22.3%

Question: Which INHIBITION does the source give for CC(C)c1nc(C2CCCN2CCN2CCCCC2)no1 (stereo unspecified) here?
Answer: -0.55%

Question: Which INHIBITION does the source give for Cc1cnn(CCNCC(=O)Nc2ccc(Cl)cn2)c1 here?
Answer: -106%

Question: How did the INHIBITION turn out when COc1ccc(C2(C(=O)N3CC(c4cccnc4)C3)CC2(C)C)cc1 (stereo unspecified) was run?
Answer: 55.4%

Question: With CCCn1nnnc1COC(=O)C1Cc2cc(Cl)ccc2O1 (stereo unspecified) as the compound, how does the INHIBITION read?
Answer: 43.5%

Question: Cc1nccn1-c1ccc(=O)n(CCNC(=O)Cc2ccccc2)n1 was tested. Which INHIBITION did it give?
Answer: 13.8%

Question: CC(C)n1ncc2c1NC(=O)CC21C(=O)Nc2c(Cl)cc(Cl)cc21 (stereo unspecified) was tested. Which INHIBITION did it give?
Answer: -35.5%

Question: With CSCCC(Nc1nc(C)cc(C)n1)C(=O)NCC1CCOCC1 (stereo unspecified) as the compound, how does the INHIBITION read?
Answer: 25.2%

Question: For O=C(c1ccncn1)N1C[C@@H]2CN(Cc3cccnc3)CCO[C@@H]2C1, which INHIBITION is on record?
Answer: 17.5%

Question: How did the INHIBITION turn out when Cc1noc(C)c1S(=O)(=O)NCC(O)c1ccc2c(c1)CCO2 (stereo unspecified) was run?
Answer: 42.3%

Question: Which INHIBITION does the source give for CS(=O)(=O)CCN1CCSCC1c1ccc(Cl)cc1 (stereo unspecified) here?
Answer: 59.7%

Question: How did the INHIBITION turn out when C/C=C(\C)CN1C[C@@H](NC(=O)c2ccc(F)c(F)c2)C[C@H]1C(=O)NCC was run?
Answer: 52%

Question: Cn1nc(C2CCCNC2)c2c(C(=O)NC3CC3)cc(C3CC3)nc21 (stereo unspecified) was tested. Which INHIBITION did it give?
Answer: 52.4%

Question: Which INHIBITION does the source give for OCC1CCCCN1CCn1ccnc1-c1nc2ccccc2[nH]1 (stereo unspecified) here?
Answer: 38.8%

Question: How did the INHIBITION turn out when COc1ccc(C2(C(=O)NC3CCc4nccn4C3)CCCC2)cc1 (stereo unspecified) was run?
Answer: 24.3%

Question: For Cn1cnc2c1CCN(Cc1csc(-c3ccccc3)n1)C2, which INHIBITION is on record?
Answer: 23.6%

Question: With N#Cc1ccc(NCCNc2ccc(C(F)(F)F)cn2)nc1 as the compound, how does the INHIBITION read?
Answer: 78.4%

Question: How did the INHIBITION turn out when CCc1nc(N2CCOCC2)ncc1C(=O)NC(c1cccs1)C(C)C (stereo unspecified) was run?
Answer: 29.5%

Question: With CC1CCCN(CCCNC(=O)c2cn(C)nc2-c2cccnc2)C1 (stereo unspecified) as the compound, how does the INHIBITION read?
Answer: 13.2%

Question: Which INHIBITION does the source give for c1ccc(NCc2cn3c(n2)CNCC3)nc1 here?
Answer: 42.6%

Question: CNC(=O)CNC1CC2(CCN(c3ncccn3)CC2)c2ccccc21 (stereo unspecified) was tested. Which INHIBITION did it give?
Answer: 2.4%

Question: How did the INHIBITION turn out when CN1CCCC1c1ccc(C(=O)N2CCc3ccccc3C2)s1 (stereo unspecified) was run?
Answer: 66.9%

Question: With COC(=O)CCN(C)Cc1cc(Br)cs1 as the compound, how does the INHIBITION read?
Answer: 60.2%

Question: With CC(=O)N1CCOC(Cc2cccc(C(F)(F)F)c2)C1 (stereo unspecified) as the compound, how does the INHIBITION read?
Answer: 7.1%

Question: With CN1CCN(C(=O)c2csnn2)c2ccccc21 as the compound, how does the INHIBITION read?
Answer: 23.2%

Question: For Cc1ccc(S(=O)(=O)N2CCc3ccc(F)cc32)cc1C(=O)O, which INHIBITION is on record?
Answer: -3.2%

Question: CCn1ncc2c1C(COCC1CC1)N(Cc1nccs1)CC2 (stereo unspecified) was tested. Which INHIBITION did it give?
Answer: 13.7%

Question: Cc1ccc2nc(CNCCCN3CCCC3=O)cc(O)c2c1 was tested. Which INHIBITION did it give?
Answer: 31.7%

Question: O=C(c1ccn(-c2ccccc2Cl)n1)N1CCCSCC1 was tested. Which INHIBITION did it give?
Answer: -15.3%

Question: For CC(=O)c1ccc(-n2c(C)cn(CCC#N)c2=O)cc1, which INHIBITION is on record?
Answer: 5.36%

Question: How did the INHIBITION turn out when COc1ccc(OCCN2CCN(Cc3nccn3C)CC2)cc1 was run?
Answer: 14.1%

Question: For N#Cc1cccc(C(=O)NC2CCc3c(ccc(=O)n3CC3CC3)C2)c1 (stereo unspecified), which INHIBITION is on record?
Answer: -19.2%

Question: How did the INHIBITION turn out when Fc1ccc(CN2CCC3(CCN(Cc4nccs4)CC3)C2)cc1 was run?
Answer: 21.7%

Question: How did the INHIBITION turn out when CCNc1cc2c(nn1)CCN(C(=O)CC1CCCCC1)C2 was run?
Answer: 30.2%

Question: c1ccc(CCN2CCOC(CNc3cccnn3)C2)nc1 (stereo unspecified) was tested. Which INHIBITION did it give?
Answer: -71.2%

Question: For CSC(C)C(=O)NCc1ccnc(N2CCN(C)CC2)c1 (stereo unspecified), which INHIBITION is on record?
Answer: -11.98%

Source: ChEMBL document CHEMBL4513216, “Probing the Open Global Health Chemical Diversity Library for Multistage-Active Starting Points for Next-Generation Antimalarials” (ACS Infect Dis, 2020)
